Screening results: PubChem BioAssay, National Center for Advancing Translational Sciences (NCATS)
A selection: hits, their analogues and other compounds. The true share with any hit is near 10%.
HPGD inh = qHTS Assay for Inhibitors of HPGD (15-Hydroxyprostaglandin Dehydrogenase) | Potency, µM, inactives show top-dose activity change, negative = inhibition, most hits filed as inhibitors | purified HPGD, NADH fluorescence kinetic, PGE2 substrate | 4.3% of 150,000 active | 15-hydroxyprostaglandin dehydrogenase [NAD(+)] (Homo sapiens), P15428; note: potency is the fitted concentration of half-maximal effect
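NADH formation kinetics: reaction with 30 uM PGE2 and 1 mM NAD+ (final), 20 nM enzyme, Tris-HCl pH 8 with Tween 20, after 15 min compound preincubation at room temperature. Fluorescence change, last versus first of five reads.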
Lamin A splicing = qHTS Assay for Modulators of Lamin A Splicing. AID 1487, 2009. Potency, µM (top dose mostly 46.1 µM), for inactives: at the top dose ratio change, negative = inhibition, actives largely listed as inhibitors. HeLa LMNA splicing GFP/RFP minigene ratio, 48 h. 0.01% of 200,000 active; active = well fitted inhibition curve with a large enough effect in the signal ratio, with a control signal flat, not every such curve was filed as active; inconclusive = small, poorly fitted or top-dose-only effect, or effect the other way, or a change in a side signal; the % refers to the signal ratio; note: potency is the fitted concentration of half-maximal effect
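Read-out is the ratio of GFP to DsRed2 object intensity, acquired by 488 nm laser-scanning cytometry on HeLa lamin A-EGFP minigene reporter cells. Compound incubation 48 hrs at 37 °C in Opti-MEM with 2% FBS; DMSO 0.5% final.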
12-hLO inh = qHTS Assay for Inhibitors of 12-hLO (12-human lipoxygenase); Potency, µM (top dose mostly 57.1 µM), inactives show at the highest dose activity change, negative = inhibition, most hits filed as inhibitors; 0.12% of 150,000 active; AID 1452, 2008; purified 12-hLO, xylenol orange hydroperoxide absorbance; Polyunsaturated fatty acid lipoxygenase ALOX12 (Homo sapiens), P18054; active = well fitted inhibition curve with a large enough effect; inconclusive = small, poorly fitted or top-dose-only effect; note: potency is the fitted concentration of half-maximal effect; nearly all actives have a fitted effect of over 55% in size
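Hydroperoxide formation by human 12-lipoxygenase from 40 uM arachidonic acid was followed colorimetrically via ferric-xylenol orange complex, using the 573/405 nm absorbance ratio. Enzyme concentration was 150 nM, with 30 min reaction at room temperature.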
PNC inhibitor = High Content Assay for Compounds that inhibit the Assembly of the Perinucleolar Compartment; PC3M PTB-GFP, PNC prevalence imaging, 16 h; active compounds read low; activity change (PNC), negative = inhibition, % at 10 µM; 3.1% of 140,000 active;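 active = readout at or below -70, meaning at least 70% loss of cells showing the perinucleolar compartment, a nuclear body marking cancer cells; inconclusive = readout between -30 and a set limit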;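 note: plate controls were DMSO wells for no effect and camptothecin positive control wells for full effect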
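PC3M cells stably expressing PTB-GFP, 750–1000 cells/well, treated 16 h at 37 °C with compound (23 nl of library stock), in duplicate. After paraformaldehyde fixation and Hoechst stain, imaged at 20x; PNC prevalence scored by image analysis.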
ALDH1A1 block = qHTS Assay for Inhibitors of Aldehyde Dehydrogenase 1 (ALDH1A1); Aldehyde dehydrogenase 1A1 (Homo sapiens), P00352; Purified ALDH1A1, NADH fluorescence, propionaldehyde substrate; Potency, µM (highest dose often 75.3 µM), inactives show at the highest dose activity, negative = inhibition, actives largely listed as inhibitors; 7.3% of 220,000 active;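 note: potency is the fitted concentration of half-maximal effect; plate controls were no enzyme wells and a reference inhibitor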
Target sequence (P00352 whole entry, looked up): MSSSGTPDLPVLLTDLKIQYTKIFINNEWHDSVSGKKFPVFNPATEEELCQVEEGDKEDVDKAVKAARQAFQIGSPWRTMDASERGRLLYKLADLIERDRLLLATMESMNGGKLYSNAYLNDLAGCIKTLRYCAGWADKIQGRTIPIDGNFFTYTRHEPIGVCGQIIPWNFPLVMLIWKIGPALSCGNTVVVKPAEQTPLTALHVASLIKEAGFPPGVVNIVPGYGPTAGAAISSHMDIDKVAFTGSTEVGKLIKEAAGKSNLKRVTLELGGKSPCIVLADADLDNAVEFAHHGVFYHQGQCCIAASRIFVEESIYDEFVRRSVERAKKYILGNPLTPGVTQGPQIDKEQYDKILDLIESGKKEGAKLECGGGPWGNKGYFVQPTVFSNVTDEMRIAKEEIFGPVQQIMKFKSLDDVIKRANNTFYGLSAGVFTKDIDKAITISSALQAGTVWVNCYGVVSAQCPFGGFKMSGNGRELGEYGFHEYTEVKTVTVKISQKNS
* marks the source's active call; other numbers are inactive results; ? = inconclusive; nt = no result given; [ ] = remark or other dose. Unless noted, calls come from the whole dose curve; as a rule, active = well fitted inhibition curve with a large enough effect (not every such curve was filed as active); inconclusive = small, poorly fitted or top-dose-only effect, or another doubt; inactive = no such curve, though single readings can be large or run the other way. Unless noted, % is set by controls: 0 for no effect and ±100 for the full control effect.

SMILES	HPGD inh	Lamin A splicing	12-hLO inh	PNC inhibitor	ALDH1A1 block
O=Cc1ccccc1OCCOc1ccccc1C=O	?	?	-4%	47	20µM*
O=C1c2ccccc2C(=O)N1CCCc1nc(-c2ccccn2)no1	-10%	-3%	1%	-107*	-2%
O=C(CN1CCOCC1)c1c[nH]c2ccccc12	0%	0%[0.0737 µM]	6%	63	-5%
CCCCNC(=O)Nc1ccccc1C(=O)NCc1ccco1	-8%	9%	-3%	-17	3%
Cc1nn(C)c(C)c1CNC(=O)/C=C/c1ccccc1F	-18%	?	-2%	-113*	-9%
CC1=C(C(=O)O)N2C(=O)[C@@H](NC(=O)[C@@H](N)C3=CCC=CC3)[C@@H]2SC1	nt	nt	-3%	nt	nt
O=Cc1sc(Nc2ccccc2)nc1Cl	nt	?	nt	nt	-7%
CCOCC(=O)Nc1cc(S(=O)(=O)N2CCOCC2)ccc1N1CCCCC1	nt	nt	nt	nt	2.8µM*
Cc1onc(-c2c(Cl)cccc2Cl)c1C(=O)c1c[nH]c(C(=O)NCCCN2CCOCC2)c1	-9%	5%	-1%	2	?
CCCCC[C@H](O)/C=C/C=C\CCCCCCCC(=O)O	-3%	nt	-1%	nt	5%
CCn1c(C(=O)N2CCc3ccccc3C2)cc2oc3ccccc3c21	?	?	-8%	2	?
Cc1cc(SC(C)C(=O)Nc2ncc(Cl)cc2Cl)nc2ccccc12 (configuration not stated)	-10%	?	2%	-92*	-8%
COc1ccc(C(=O)Cc2ccc3c(c2)OCO3)c(O)c1	?	?	8%	57	-1%
CCN(CC)S(=O)(=O)c1ccc2c(c1)nc(SCC(N)=O)n2-c1ccc(OC)cc1	22µM*	0%	-7%	-10	?
CCOc1cc(C(C#N)N2CCOCC2)ccc1OC (configuration not stated)	0%	6%	0%	?	?
COc1ccc(-c2nc3ccccc3c(=O)n2NC(=S)N(C)C)cc1	14µM*	-2%	-1%	-16	4µM*
CC1CCCN(CCCNC(=O)Cn2ncc3c([nH]c4ccccc43)c2=O)C1 (configuration not stated)	nt	5%[46 µM]	nt	nt	nt
Cc1cc(C)cc(-n2c(C)cc(/C=N/NC(=O)CN(c3c(C)cccc3C)S(C)(=O)=O)c2C)c1	-12%	3%	-2%	-19	?
CC(C)C[C@@H](CC(=O)N[C@H](CC(=O)N[C@@H]1CCNC[C@H]1C(=O)N[C@H](CC(=O)N[C@@H](CCC(=O)O)CC(=O)O)Cc1c[nH]c2ccccc12)C(C)C)NC(=O)[C@@H]1CNCC[C@H]1N	0%	nt	-2%	nt	?
CCOC(=O)c1ccc(-n2c(CN(CC)CC)nc3ccc([N+](=O)[O-])cc3c2=O)cc1	nt	?	nt	nt	28µM*
COCCCn1c(C)c(C(C)=O)cc(NC(=O)c2ccccc2)c1=O	nt	?	nt	nt	2µM*
O=C(O)COc1c(Cl)cc(/C=C2\NC(=O)NC2=O)cc1Br	nt	20%[46 µM]	nt	nt	18µM*
Cn1c(SCC(=O)Nc2sc3c(c2C#N)CCC3)nnc1C1COc2ccccc2O1 (configuration not stated)	-7%	?	-16%	-81*	14%
Cc1ccc(C(C(=O)NCC2CCCO2)N(Cc2ccccc2)C(=O)c2ccc(-c3ccccc3)[nH]2)o1 (configuration not stated)	?	?	1%	-5	22µM*
O=C(CCn1cnc2onc(-c3ccc(F)cc3)c2c1=O)N1CCN(c2cccc(Cl)c2)CC1	nt	-5%[46 µM]	nt	nt	nt
SMILES	HPGD inh	Lamin A splicing	12-hLO inh	PNC inhibitor	ALDH1A1 block
O=C(COc1ccccc1-c1ccccc1)N/N=C/c1ccccn1	nt	-10%[46 µM]	nt	nt	-4%
O=C(Nc1ccc(Cl)cn1)c1ccc([N+](=O)[O-])o1	nt	?	nt	nt	-4%
CCN(CC)c1ccc(NS(=O)(=O)c2ccc(OC)cc2)cc1	nt	2%[46 µM]	nt	nt	?
N#CC(c1ccccn1)(c1ncc(C(F)(F)F)cc1Cl)N1CCOCC1 (configuration not stated)	-10%	4%	-3%	-100*	8%
CCc1cc2c(nc1CC)CCN(CC/C(C)=N/O[C@@H](C)c1cn([C@@H]3COC[C@@H]3O)nn1)C2	nt	nt	nt	nt	0%[13.5 µM]
O=C(CCc1ccc(S(=O)(=O)N2CCOCC2)cc1)N/N=C/c1ccc(O)c(O)c1O	?	16%	-5%	-111*	13µM*
C[C@H]1Cc2c(-c3ccccc3)nc3c(c2CO1)CN(S(=O)(=O)c1ccc(C#N)cc1)CC3	-1%	-9%[9.22 µM]	-1%[11.4 µM]	nt	14%[13.5 µM]
CC1(C(=O)OCc2cc(=O)n3cc(Br)ccc3n2)CC1(Cl)Cl (configuration not stated)	nt	nt	nt	nt	20µM*
Cc1cc(O)c(C(c2cccc(F)c2)N2CCN(c3ccccc3)CC2)c(=O)n1Cc1ccco1 (configuration not stated)	nt	-10%[46 µM]	nt	nt	nt
COc1ccc(C2CC(c3ccc(F)cc3)Nc3nc(N)nn32)cc1 (configuration not stated)	-16%	-7%	0%	40	2%
NC(=O)C1CCN(C(=O)c2ccco2)CC1	-8%	3%	4%	-81*	-2%
CCOc1ccc(OCC)c(NS(=O)(=O)c2ccc3c(c2)CCCN3C(C)=O)c1	nt	15%[46 µM]	nt	nt	nt
COc1ccc(/C=C(\C#N)C(=O)NC2CCS(=O)(=O)C2)cc1OC (configuration not stated)	-15%	?	1%	-119*	6%
CC1CCCC(NC(=O)Cc2ccc(Br)cc2)C1C (configuration not stated)	16µM*	-9%	-5%	-9	-8%
O[C@@H](c1cc(C(F)(F)F)nc2c(Cl)cc(Cl)cc12)C1CCCCN1 (some centres not stated)	-8%	nt	nt	nt	2%[13.5 µM]
O=C(NNS(=O)(=O)c1ccccc1[N+](=O)[O-])c1ccc(O)cc1	13µM*	29%	-8%	-25	3.2µM*
Cn1c(SCc2cccc([N+](=O)[O-])c2)nc2c(c1=O)SCC2	nt	8%[46 µM]	nt	nt	?
Cc1cccc(N2C(=O)CC(N3CCN(Cc4ccc(Cl)cc4)CC3)C2=O)c1 (configuration not stated)	-5%	-4%	0%	-4	?
NS(=O)(=O)c1ccc(NC(=S)NCc2ccco2)cc1	nt	7%[46 µM]	nt	nt	6.3µM*
CSc1nc(N(C)NC(=O)c2ccc(F)cc2)c2ccccc2n1	-1%	?	7%	-83*	17%
O=C(Cc1c(Cl)cccc1Cl)OCC(=O)N1CCN(C(=O)c2ccco2)CC1	nt	-2%[46 µM]	nt	nt	32µM*
COc1cccc(-n2c(N)c(-c3nc4ccccc4[nH]3)sc2=S)c1	nt	nt	nt	nt	28µM*
C=CCOC(=O)C1=C(C)Nc2nnnn2C1c1cc(OC)ccc1OC (configuration not stated)	2%	2%	-8%	42	4.5µM*
COc1ccccc1CNc1nc(-c2ccco2)nn1C(=O)c1cc(OC)c(OC)c(OC)c1	nt	-8%[46 µM]	nt	nt	nt
Cc1ccc(Nc2nc3c(s2)CCC3)c(C)c1	-12%	2%	-4%	-27	?
CCCCC(C)(O)C/C=C/[C@H]1[C@H](O)CC(=O)[C@@H]1CCCCCCC(=O)O (some centres not stated)	-9%	nt	14%	nt	1%
COc1ccc(/C=C/C(=O)NCc2cccnc2)cc1	-19%	-6%	3%	-7	0%
CC(C)(C)Nc1nc(OCC(F)(F)F)nc(OCC(F)(F)F)n1	-3%	0%	-2%	-107*	4%
